# ST2 IL33 inh – IL1RL1 inhibition; Q01638; AlphaLISA ST2-Fc/biotin-IL-33 interaction, 1 h; inhibition, % for hits at 17 µM; hit rate 2.3% among 78,000; in the data active = inhibition above about 30%
# Target sequence (Q01638 whole entry, looked up): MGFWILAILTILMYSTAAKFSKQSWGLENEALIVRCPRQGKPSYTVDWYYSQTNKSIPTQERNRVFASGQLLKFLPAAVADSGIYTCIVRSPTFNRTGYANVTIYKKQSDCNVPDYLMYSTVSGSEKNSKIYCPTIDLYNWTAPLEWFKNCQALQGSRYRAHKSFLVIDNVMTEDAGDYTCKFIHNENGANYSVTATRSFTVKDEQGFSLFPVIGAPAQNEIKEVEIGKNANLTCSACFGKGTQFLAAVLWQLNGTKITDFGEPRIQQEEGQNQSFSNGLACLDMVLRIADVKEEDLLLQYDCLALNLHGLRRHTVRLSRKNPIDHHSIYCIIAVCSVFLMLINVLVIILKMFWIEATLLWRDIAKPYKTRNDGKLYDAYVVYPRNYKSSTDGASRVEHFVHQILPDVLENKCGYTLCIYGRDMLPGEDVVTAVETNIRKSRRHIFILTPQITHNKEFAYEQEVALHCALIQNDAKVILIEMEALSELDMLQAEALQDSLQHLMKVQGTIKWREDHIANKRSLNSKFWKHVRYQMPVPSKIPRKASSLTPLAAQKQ
# Hits are given with their value; - = inactive. Many of the other results were omitted from the sample, so hits are more common in it than they were.
SMILES,ST2 IL33 inh
O=c1c2ccccc2nc(-c2ccccc2Cl)n1-c1ccccc1O,-
CN1CCN(Cc2cccc(Br)c2)CC1,-
NC(=O)c1ccc(OCC(O)CN2CC=C(c3ccc(F)cc3)CC2)cc1 (stereo not given),-
COCCC(=O)N1C[C@@H]2C[C@H](C1)c1ccc(NC(=O)c3ccc(C#N)cc3)c(=O)n1C2,35%
COc1ccc(C(c2c(O)c3ccccc3oc2=O)c2c(C)n(C)n(-c3ccccc3)c2=O)cc1 (stereo not given),-
CCN(CC)C(=O)c1ccc2c(c1)N(CC(=O)NCc1ccc(C(C)C)cc1)C(=O)C1CCCCN21 (stereo not given),-
O=[N+]([O-])c1cccc(CN2CC=C(c3ccc(F)cc3)CC2)c1,35%
CCN(CC)C(=O)Cn1cc(/C=C2\C(=O)NC(=O)N(c3ccccc3F)C2=O)c2ccccc21,-
O=[N+]([O-])c1ccccc1CN1CC=C(c2ccc(F)cc2)CC1,30%
c1ccc2c(CN3CCC4(CCCNC4)C3)c[nH]c2c1 (stereo not given),-
CN(C)CC(=O)Nc1ccc2n(c1=O)C[C@@H]1CNC[C@H]2C1,-
COc1ncc(CN2C[C@H]3C[C@H](O)[C@H](O)C[C@H]3C2)cn1,-
O=c1c2ccccc2nc(-c2ccccc2)n1-c1ccccc1,-
CN(Cc1ccco1)C(=O)c1cn(Cc2ccccn2)cc(C(=O)NC2CCCCCCC2)c1=O,-
COC(=O)c1cccc(NC(=S)NC[C@H]2C[C@@H]3CCN2C[C@@H]3c2cc(-c3ccco3)nn2C)c1,-
O=[N+]([O-])c1ccc(N2CCN(Cc3cccc(Cl)c3)CC2)cc1,36%
COCCC(=O)N1C[C@@H]2C[C@H](C1)c1ccc(-c3cccc(C(F)(F)F)c3)c(=O)n1C2,-
O=C(Nc1ccon1)c1cccn(Cc2ccc(Br)cc2)c1=O,-
CS(=O)(=O)N1C[C@@H]2C[C@H](C1)c1ccc(-c3cccc(C(F)(F)F)c3)c(=O)n1C2,-
O=[N+]([O-])c1ccccc1CN1CCN(c2ccc(Cl)cc2)CC1,-
Cc1ccc(C)c(Cn2cccc(C(=O)Nc3ccon3)c2=O)c1,-
CN1CCN(Cc2cccc([N+](=O)[O-])c2)CC1,-
COCC(=O)NC[C@H]1C[C@@H]2CCN1C[C@@H]2CN(C)c1ccccc1,-
COc1ccc(-c2ccc3n(c2=O)C[C@H]2C[C@@H]3CN(C(=O)c3ccc(C#N)cc3)C2)cc1,-
Cc1ccccc1-n1c(/C=C2\C(=O)N(C)c3ccccc32)nc2ccccc2c1=O,49%
SMILES,ST2 IL33 inh
C#CCOc1c(I)cc(/C=C/[N+](=O)[O-])cc1OC,-
CCC(CC)c1cc([C@H]2CN3CC[C@H]2C[C@@H]3CN(CC2CC2)CC2CC2)nc(-c2ccncc2)n1,-
Fc1ccc(CN2CCN(c3cccc(Cl)c3)CC2)cc1,-
O=c1c(-c2cccc(C(F)(F)F)c2)ccc2n1C[C@H]1C[C@@H]2CN(Cc2cccs2)C1,-
CN1CCN(Cc2ccccc2[N+](=O)[O-])CC1,-
O=C(Nc1ccc2n(c1=O)C[C@H]1C[C@@H]2CN(C(=O)c2cccnc2)C1)c1ccc(F)cc1,-
O=[N+]([O-])c1ccc(NCCCN2CCOCC2)c2cccnc12,-
Brc1cccc(CN2CCN(c3ccccc3)CC2)c1,31%
CCN1CCN(Cc2cccc(Br)c2)CC1,-
NC(=O)c1ccc(NC(=O)c2cccn(Cc3ccc(Br)cc3)c2=O)cc1,-
Cc1c(C(c2ccccc2Cl)c2c(O)c3ccccc3oc2=O)c(=O)n(-c2ccccc2)n1C (stereo not given),-
CC[C@H]1CN2CC[C@H]1C[C@@H]2CNC(=S)Nc1ccccc1,-
O=[N+]([O-])c1ccc(CN2CCN(Cc3ccccc3)CC2)cc1,-
CC(c1c(O)c2ccccc2oc1=O)c1c(O)c2ccccc2oc1=O,36%
Cc1cccc(-n2c(-c3cccnc3)nc3ccccc3c2=O)c1,46%
COCCN1CCCC2(CCN(C(=O)Cc3cccnc3)C2)C1 (stereo not given),-
Cc1cccc(-n2c(/C=C3\C(=O)Nc4ccccc43)nc3ccccc3c2=O)c1,-
C=C[C@H]1CN2CC[C@H]1C[C@@H]2CNC(=O)NC1CCCCC1,-
CC(Nc1ccc([N+](=O)[O-])c2cccnc12)c1ccc(Br)cc1 (stereo not given),40%
CCC(=O)c1ccc(OCC(=O)N2C[C@@H]3C[C@H](C2)c2cccc(=O)n2C3)cc1,-
COc1ccccc1N1CCN(Cc2cc(C)ccc2C)CC1,-
O=C(O)C1Nc2c(F)cccc2C2C(Cl)C(Sc3ccccc3[N+](=O)[O-])CC12 (stereo not given),34%
C=CCN(C)C[C@H]1CN2CC[C@H]1C[C@@H]2CNS(=O)(=O)c1ccc(OC)cc1,-
CCOC(=O)Cc1csc(NC(=O)c2cccn(Cc3ccccc3Cl)c2=O)n1,-
O=C1NC(=O)C(=Cc2cn(CCOc3ccc4c(c3)OCO4)c3ccccc23)C(=O)N1,35%
Cc1ccccc1-n1c(Cc2ccccc2)nc2ccccc2c1=O,-
COc1ccc(Cl)cc1/C=C/[N+](=O)[O-],97%
CSc1ccc(-c2ccc(=O)n3c2[C@@H]2C[C@@H](CN(C(=O)c4ccccc4)C2)C3)cc1,-
